In PubChem BioAssay (NCI) one finds growth data, which are given here for eight compounds.

This is part of a sample that, as a whole, favours compounds with a hit. Of some 83,000 tested, about 20% had one in any assay.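 48-hour exposure, single concentration, 96-well plates; percent growth endpoint where 0 means no net growth. Active: below 10.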 Unmarked numbers belong to inactive results. The source made the active and inactive calls.

Some test systems named below: SK-MEL-2 melanoma; EKVX NSCLC; SN12C renal; UO-31 renal; TK-10 renal; ACHN renal; CAKI-1 renal; A498 renal; MOLT-4 leukemia; SR leukemia; RPMI-8226 leukemia; OVCAR-8 ovarian; OVCAR-5 ovarian; OVCAR-4 ovarian; SK-OV-3 ovarian; IGROV1 ovarian; OVCAR-3 ovarian; HS 578T breast; NCI/ADR-RES ovarian.
Holding throughout (assay): NCI-60 one-dose screen, 48 h (100 = growth as untreated, 0 = no growth, -100 = all killed)
Details in all cases: 10 µM unless noted

In the case of `COc1ccc(-c2cc(-c3ccc(Nc4nc(Nc5ccc(Cl)cc5)nc(Nc5ccc(Cl)cc5)n4)cc3)nc(N)c2C#N)cc1`, the growth in the assay with SK-MEL-2 melanoma is 13.1%; in the assay on EKVX NSCLC it was -27.1% (active); with SN12C renal it was 58.3%; with UO-31 renal, -46.7% (active); with TK-10 renal, -67.3% (active); with ACHN renal, -59.5% (active). Besides, the growth in the assay on CAKI-1 renal is 44.2%; in the assay with A498 renal it was 65.7%; in the assay with MOLT-4 leukemia it was 15.9%; with SR leukemia, 5.37% (active); with RPMI-8226 leukemia, -23.5% (active); with OVCAR-8 ovarian, 39.8%. For the same compound, the growth is 37% with OVCAR-5 ovarian; 14.6% in the assay with OVCAR-4 ovarian; 104% in the assay on SK-OV-3 ovarian; 6.53% (active) in the assay on IGROV1 ovarian; -15.5% (active) with OVCAR-3 ovarian; 29.2% in the assay on HS 578T breast. The growth in the assay on NCI/ADR-RES ovarian is 51%.

`Cc1ccc(-c2c(-c3ccccc3)c(=O)oc3ccc(C)cc23)cc1`: the growth is 134% with SK-MEL-2 melanoma; 96.9% in the assay with EKVX NSCLC; 91.9% in the assay with SN12C renal; 79.9% with UO-31 renal; 118% with TK-10 renal; 90.6% in the assay with ACHN renal. Further, the growth in the assay with CAKI-1 renal was 81.1%; in the assay on A498 renal, 97.9%; with MOLT-4 leukemia, 76.3%; in the assay on SR leukemia, 71.1%; in the assay with RPMI-8226 leukemia it was 87.7%; with OVCAR-8 ovarian, 93.9%. Moreover, the growth with OVCAR-5 ovarian was 113%; with OVCAR-4 ovarian, 98.5%; with SK-OV-3 ovarian, 101%; with IGROV1 ovarian, 145%; in the assay on OVCAR-3 ovarian, 117%; with HS 578T breast it was 99.6%. Besides, the growth in the assay with NCI/ADR-RES ovarian was 93.2%.

In the case of `Cc1ccc(C(=O)C2=C(O)C(=O)N(Cc3cccnc3)C2c2ccccc2F)o1` (stereo unspecified), the growth in the assay on SK-MEL-2 melanoma is 92.1%; with EKVX NSCLC, 97.7%; in the assay with SN12C renal, 95.7%; in the assay on UO-31 renal, 93.3%; in the assay on TK-10 renal, 104%; with ACHN renal, 98.5%. For the same compound, the growth in the assay on CAKI-1 renal is 105%; in the assay with A498 renal, 95%; with MOLT-4 leukemia, 90.3%; in the assay with SR leukemia it was 97.3%; with RPMI-8226 leukemia, 105%; with OVCAR-8 ovarian it was 92.6%. For the same compound, the growth with OVCAR-5 ovarian is 101%; with OVCAR-4 ovarian, 106%; in the assay with SK-OV-3 ovarian, 94.5%; in the assay on IGROV1 ovarian, 68.2%; in the assay with OVCAR-3 ovarian, 97.4%; with HS 578T breast, 102%. Besides, the growth with NCI/ADR-RES ovarian is 98.9%.

Regarding `N=c1sc(Cc2ccc(Cl)cc2)cn1CC(=O)c1ccc(F)cc1`, the growth in the assay on SK-MEL-2 melanoma is 97.1%; in the assay with EKVX NSCLC it was 70.5%; in the assay on SN12C renal, 87.5%; with UO-31 renal, 57.6%; in the assay with TK-10 renal it was 66.9%; with ACHN renal it was 47.2%. The growth was 44.6% in the assay on CAKI-1 renal; 91.1% in the assay on A498 renal; 71.3% in the assay with MOLT-4 leukemia; 87.4% with SR leukemia; 74.1% with RPMI-8226 leukemia; 80% in the assay with OVCAR-8 ovarian. Also, the growth in the assay with OVCAR-5 ovarian was 71%; in the assay with OVCAR-4 ovarian, 69%; in the assay on SK-OV-3 ovarian, 107%; in the assay on IGROV1 ovarian it was 78.2%; in the assay on OVCAR-3 ovarian, 92.6%; in the assay with NCI/ADR-RES ovarian, 73.9%.

Turning to `CN(C)c1ccc(-c2cc(-c3ccc(Nc4nc(Nc5ccc(Cl)cc5)nc(Nc5ccc(Cl)cc5)n4)cc3)no2)cc1`, the growth was 31.6% in the assay with SK-MEL-2 melanoma; 41.3% in the assay on EKVX NSCLC; 53.8% in the assay on SN12C renal; 23.5% in the assay with UO-31 renal; 48.4% in the assay with TK-10 renal; 46.5% in the assay with ACHN renal. Besides, the growth is 39.7% in the assay with CAKI-1 renal; 67.5% in the assay on A498 renal; -24.7% (active) in the assay on MOLT-4 leukemia; -39.3% (active) in the assay on SR leukemia; -58.6% (active) in the assay with RPMI-8226 leukemia; 49.7% with OVCAR-8 ovarian. Also, the growth in the assay with OVCAR-5 ovarian was 54.6%; in the assay on OVCAR-4 ovarian it was 41.6%; in the assay with SK-OV-3 ovarian it was 80.1%; with IGROV1 ovarian, 22.4%; in the assay with OVCAR-3 ovarian, 29.8%; with HS 578T breast it was 13.6%. Further, the growth with NCI/ADR-RES ovarian is 41.1%.

Consider `COc1ccccc1NC(=O)N/C(N)=N/c1nc2ccccc2s1`, for which the growth in the assay with SK-MEL-2 melanoma is 48.6%; in the assay with EKVX NSCLC it was 53.2%; in the assay on SN12C renal, 37.1%; in the assay on UO-31 renal, 52.9%; in the assay on TK-10 renal it was 59.3%; in the assay with ACHN renal, 42.2%. For the same compound, the growth in the assay on CAKI-1 renal was 36.4%; in the assay with A498 renal it was -10.5% (active); in the assay with MOLT-4 leukemia, 15.4%; in the assay with SR leukemia, 9.32% (active); in the assay with RPMI-8226 leukemia, 9.34% (active); in the assay with OVCAR-8 ovarian it was 27.1%. Also, the growth was 34.8% in the assay on OVCAR-5 ovarian; 50.7% with OVCAR-4 ovarian; 40.5% in the assay with SK-OV-3 ovarian; 21.8% with IGROV1 ovarian; -18.9% (active) in the assay on OVCAR-3 ovarian; 27.9% with HS 578T breast. For the same compound, in the assay on NCI/ADR-RES ovarian, the growth was 4.92% (active).

Turning to `Cn1c2c(c3ccc(Cl)c(Cl)c31)C(C#N)C1(CCNCC1)NC2=O` (stereo unspecified), the growth was 11.5% in the assay with SK-MEL-2 melanoma; 46.2% in the assay on EKVX NSCLC; 44.2% in the assay on SN12C renal; 31.7% in the assay on UO-31 renal; 38.3% with TK-10 renal; 26.8% in the assay with ACHN renal. Further, the growth was 29.6% with CAKI-1 renal; 44.9% with A498 renal; 15.6% in the assay with MOLT-4 leukemia; 13.6% in the assay with SR leukemia; 14.2% in the assay on RPMI-8226 leukemia; 67.8% with OVCAR-8 ovarian. Also, the growth in the assay with OVCAR-5 ovarian was 62.1%; in the assay on OVCAR-4 ovarian, 53.5%; in the assay on SK-OV-3 ovarian, 68.7%; with IGROV1 ovarian, -19.3% (active); in the assay with OVCAR-3 ovarian, 48.1%; with HS 578T breast, 35.1%. Besides, the growth with NCI/ADR-RES ovarian was 68.5%.

`O=C1C=C[C@]2(C[C@@H](c3cccc(C(F)(F)F)c3)O[C@@H](c3cccc(C(F)(F)F)c3)O2)O1`: the growth with SK-MEL-2 melanoma is -26.7% (active); in the assay with EKVX NSCLC it was 80.9%; with SN12C renal, 0.629% (active); in the assay with UO-31 renal, -77.3% (active); in the assay on TK-10 renal, -85.5% (active); with ACHN renal, -49.4% (active). The growth with CAKI-1 renal was 32.8%; in the assay with A498 renal it was 31%; in the assay on MOLT-4 leukemia it was 3.17% (active); in the assay with SR leukemia, 9.17% (active); in the assay with RPMI-8226 leukemia it was -2.8% (active); in the assay on OVCAR-8 ovarian it was 38.5%. Moreover, the growth was 86.2% in the assay on OVCAR-5 ovarian; 48.9% in the assay with OVCAR-4 ovarian; 84.9% in the assay with SK-OV-3 ovarian; 22.3% in the assay on IGROV1 ovarian; -33.1% (active) in the assay on OVCAR-3 ovarian; -4.02% (active) with HS 578T breast. The growth with NCI/ADR-RES ovarian is 51.3%.
